Results on 17 compounds are retold here after PubChem BioAssay (NCI).

What all share (experiment): NCI-60 one-dose screen, 48 h (100 = growth as untreated, 0 = no growth, -100 = all killed)
What all share (settings): 10 µM

Assay [1] deals with SK-MEL-2 melanoma.
In assay [2] the test system is SN12C renal.
Assay [3] relates to UO-31 renal.
In assay [4] the test system is TK-10 renal.
Assay [5] concerns ACHN renal.
Assay [6] relates to CAKI-1 renal.
The test system of assay [7] is CCRF-CEM leukemia.
The test system of assay [8] is MOLT-4 leukemia.
In assay [9] the test system is SR leukemia.
The subject of assay [10] is RPMI-8226 leukemia.
Assay [11] deals with OVCAR-8 ovarian.
The test system of assay [12] is OVCAR-5 ovarian.
Assay [13] deals with OVCAR-4 ovarian.
Assay [14] deals with SK-OV-3 ovarian.
Assay [15] has as its system IGROV1 ovarian.
For assay [16], the system named is OVCAR-3 ovarian.
The test system of assay [17] is NCI/ADR-RES ovarian.
The subject of assay [18] is EKVX NSCLC.
For assay [19], the system named is A498 renal.
The test system of assay [20] is HS 578T breast.

Compounds without any hit were thinned out: in the full panel of roughly 83,000, 20% have a hit.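 Activity criterion: percent growth below 10, measured after cells in 96-well plates were exposed to a single compound concentration for 48 hours.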 Values without a mark were called inactive. Activity calls are given as the source filed them.

Turning to `COc1ccc2nc3cc(Cl)ccc3c(N)c2c1`, the growth was -71.2% (active) in assay [1]; -80.3% (active) in assay [2]; -74% (active) in assay [3]; -68.7% (active) in assay [4]; -99.5% (active) in assay [5]; -55.6% (active) in assay [6]. The growth was -5.6% (active) in [7]; -55.4% (active) in [8]; -39.1% (active) in assay [9]; -1.72% (active) in [10]; -44.4% (active) in assay [11]; -91.8% (active) in assay [12]. Also, the growth in assay [13] was -98% (active); in [14], -97.7% (active); in assay [15] it was -33% (active); in assay [16] it was -93.7% (active); in assay [17], -97.2% (active).
Turning to `COc1ccc(N=Nc2cc(OC)c(OC)c(OC)c2)cc1`, the growth in [1] is 74.1%; in [18] it was 77.3%; in [3], 58.6%; in assay [4], 84.7%; in assay [5] it was 80.2%; in assay [6], 70.2%. The growth is 73.5% in assay [19]; 65.6% in [7]; 78% in [8]; 58.2% in [9]; 72.8% in [10]; 87.2% in assay [11]. Besides, the growth in assay [12] is 77.8%; in [13], 100%; in assay [14] it was 77.6%; in assay [15] it was 62.7%; in assay [16] it was 87.7%; in assay [20], 79.3%. Moreover, the growth in [17] is 91.2%.
In the case of `COc1cccc2ccc(CC(O)(c3ccccc3)c3ccccc3)nc12`, the growth is 85.1% in [1]; 93.8% in assay [2]; 59.8% in [3]; 128% in assay [4]; 84.3% in [5]; 87.2% in assay [6]. In addition, the growth in assay [19] was 102%; in assay [7] it was 95.7%; in assay [8], 88.6%; in assay [9] it was 82.3%; in [10], 90.7%; in assay [11] it was 91.5%. Besides, the growth was 115% in assay [12]; 51.2% in [13]; 93.3% in assay [14]; 80.3% in assay [16]; 103% in assay [20]; 94.4% in [17].
Regarding `CC(=O)Nc1cc2c(cc1Cl)Cc1cc(Cl)ccc1-2`, the growth is 103% in [1]; 12% in assay [18]; 65.4% in [3]; 86.4% in assay [4]; 88.2% in assay [5]; 75.6% in [6]. In addition, the growth in [8] was 103%; in [9], 80.1%; in assay [10], 111%; in [11] it was 88.2%; in assay [12], 83.7%; in [13], 83.9%. Further, the growth in assay [14] was 96%; in [15], 72.4%; in [16], 103%; in [20], 78.6%; in assay [17], 97%.
For `Cc1ccc(C(C)C)c(O)c1NC(=O)OC(C)C`, the growth in [1] was 96.6%; in assay [18], 92.3%; in assay [2] it was 91.9%; in assay [4], 116%; in assay [6] it was 121%; in assay [19], 91.5%. Moreover, the growth in assay [7] was 104%; in assay [8], 122%; in assay [9] it was 115%; in assay [10], 102%; in assay [11] it was 95.7%; in assay [14], 106%. Also, the growth is 104% in [16], 95.8% in assay [20] and 98.3% in assay [17].
As to `CCOC(=O)N/N=C/c1ccc(OC)c(OC)c1`, the growth in assay [1] is 115%; in assay [2], 99.2%; in assay [3], 106%; in assay [4], 123%; in assay [5] it was 106%; in assay [6] it was 110%. The growth in assay [19] was 107%; in [7], 91.4%; in [8], 107%; in [9], 105%; in assay [10], 102%; in assay [11], 102%. Also, the growth in assay [12] is 112%; in [13], 110%; in [14] it was 114%; in assay [15], 110%; in assay [16], 128%; in [17], 116%.
Regarding `O=C1/C(=C/c2ccc([N+](=O)[O-])s2)Oc2cc(Cl)ccc21`, the growth in assay [1] is -49.9% (active); in [2], -2.52% (active); in [3], -92% (active); in [4] it was -26.8% (active); in [5], -70.5% (active); in assay [6], 52.8%. The growth in assay [19] is 102%; in assay [7], -9.78% (active); in assay [8], 2.92% (active); in [9] it was 8.31% (active); in assay [10] it was -14.7% (active); in [11] it was -25.5% (active). For the same compound, the growth in assay [12] is 53%; in assay [13], 3.28% (active); in assay [14] it was 88.8%; in [15], -60.9% (active); in assay [16], -76.8% (active); in assay [20], 1.22% (active). Besides, the growth in assay [17] was 24%.
Turning to `Cc1cc(SC#N)cc(C(C)(C)C)c1O`, the growth in [1] was 82.2%; in assay [18] it was 102%; in assay [3] it was 93.6%; in assay [4] it was 108%; in assay [5], 101%; in assay [6] it was 96.4%. Besides, the growth in assay [19] was 86.1%; in assay [7], 86.4%; in [8], 66.9%; in assay [9], 86%; in assay [10] it was 96.6%; in [11], 99.9%. For the same compound, the growth in assay [12] was 88.4%; in [13] it was 96.1%; in [14] it was 93.1%; in assay [15], 100%; in [16] it was 95%; in assay [20] it was 110%. Besides, in [17], the growth was 104%.
In the case of `COc1cc(C2CC(c3ccc4c(c3)OCO4)=NN2c2ccccc2)cc(OC)c1OC` (stereo unspecified), the growth was 108% in assay [1]; 89.4% in assay [18]; 90.9% in assay [2]; 112% in [4]; 75.4% in [6]; 97.9% in assay [19]. Further, the growth in [7] was 80.8%; in assay [8], 82.3%; in assay [9], 71.9%; in [10], 75.7%; in [11], 99.3%; in assay [14], 107%. Besides, the growth in assay [16] is 89.8%; in assay [17], 77.7%.
As for `COc1ccc2c(c1)C(=O)/C(=C/c1ncc([N+](=O)[O-])n1C)O2`, the growth in assay [1] was -52.1% (active); in assay [2], -11.5% (active); in assay [3], -46.4% (active); in assay [4], -37.9% (active); in assay [5] it was 9.55% (active); in assay [6], -21.6% (active). Also, the growth is -35.5% (active) in assay [19]; 95.1% in assay [7]; -5.94% (active) in assay [8]; 9.33% (active) in assay [9]; 105% in assay [10]; -18.2% (active) in [11]. The growth in assay [12] is 1.74% (active); in assay [13], -6.9% (active); in [14] it was -21.7% (active); in assay [15], -30.4% (active); in [16] it was -18% (active); in assay [20] it was -9.93% (active). In addition, the growth in assay [17] was -0.383% (active).
Consider `CC1C(=NC(=O)c2cnccn2)C(C)C(c2ccc(Cl)cc2)NC1c1ccncc1` (stereo unspecified), for which the growth in [1] was 104%; in [18], 88.6%; in assay [2] it was 93.3%; in assay [4] it was 130%; in assay [5], 91.5%; in assay [19], 115%. Further, the growth in assay [8] is 78.5%; in assay [9], 126%; in assay [10] it was 69.1%; in [11] it was 88.3%; in [12] it was 103%; in assay [13], 122%. In addition, the growth in assay [14] was 94.4%; in assay [16] it was 113%; in [20] it was 125%; in assay [17] it was 90.3%.
Regarding `CC(C)Cc1ccc([C@H](C)C(=O)O)cc1`, the growth in assay [18] was 104%; in [2], 103%; in assay [3], 86.5%; in [4], 100%; in [5], 108%; in assay [6], 93.7%. Besides, the growth was 99.1% in assay [19]; 102% in assay [7]; 90.5% in assay [8]; 99.9% in [9]; 115% in assay [10]; 107% in [11]. Also, the growth in [12] is 107%; in assay [13] it was 115%; in assay [14], 119%; in assay [15] it was 116%; in [16], 111%; in assay [20] it was 110%. In addition, the growth in [17] was 108%.
`CN1CCN(c2cc3c(cc2F)c(=O)c(C(=O)O)cn3-c2ccc(F)cc2)CC1`: the growth in [18] is 108%; in [2], 97.3%; in [3] it was 68.7%; in [4], 103%; in [5], 95.1%; in assay [6], 94.7%. The growth in assay [19] is 86.8%; in assay [7] it was 102%; in assay [8] it was 84.2%; in assay [9], 96.4%; in assay [10] it was 101%; in assay [11], 96.8%. The growth in assay [12] is 106%; in assay [13], 102%; in [14], 109%; in assay [15], 103%; in [16], 102%; in assay [20], 99.6%. Moreover, the growth in assay [17] is 90.1%.
For `CN1C(C(=O)Nc2ccccn2)=C(O)c2sc(Cl)cc2S1(=O)=O`, the growth in assay [18] was 102%; in [2], 103%; in [3] it was 78.8%; in assay [4], 104%; in assay [5] it was 100%; in [6], 92.4%. For the same compound, the growth in assay [19] was 90.1%; in assay [7] it was 87.4%; in [8] it was 110%; in assay [9] it was 96.1%; in assay [10], 94.5%; in [11], 95.9%. Besides, the growth in [12] was 104%; in assay [13], 106%; in [14], 104%; in assay [15] it was 99.6%; in [16], 105%; in [20], 98.5%. Further, the growth in assay [17] is 95.4%.
`Cc1cn(-c2cc(F)cc(NC(=O)c3ccc(C)c(Nc4nccc(-c5cccnc5)n4)c3)c2)cn1`: the growth in assay [1] was 64.4%; in assay [2], 20.9%; in assay [4], -36.3% (active); in [5], -22.3% (active); in assay [7] it was 45.6%; in assay [11], 31.6%. Besides, the growth in assay [12] is 45.2%; in assay [13] it was -41.7% (active); in assay [14], 2.64% (active); in assay [16], -30.9% (active); in assay [20], 38.5%; in assay [17], 59.9%.
Take `S=C1N(c2ccccc2)CN(C2CCCCC2)CN1c1ccccc1`: the growth was 106% in assay [1]; 103% in [2]; 92.3% in [3]; 97.6% in assay [5]; 103% in assay [19]; 80.6% in assay [7]. The growth in assay [8] is 125%; in [9], 102%; in assay [10] it was 103%; in assay [11], 75%; in [12], 104%; in [13], 96.5%. The growth was 117% in [14]; 95.9% in assay [15]; 106% in assay [16]; 63.2% in assay [20]; 103% in [17].
As to `CN(C)CCCN1c2ccccc2CCc2ccc(Cl)cc21`, the growth in [18] is 70.5%; in assay [2], 61.5%; in assay [3], 47.3%; in assay [4], 71.3%; in assay [5], 69.2%; in assay [6], 51.6%. In addition, the growth in assay [19] is 39.9%; in [7], 60.5%; in [8] it was 30.8%; in [9] it was 49.2%; in assay [10] it was 47.8%; in assay [11] it was 77.1%. Further, the growth in assay [12] is 77.5%; in [13], 53.1%; in assay [14], 82.4%; in assay [15], 59.3%; in [16], 72.3%; in assay [20], 68.7%. The growth in [17] was 59.5%.
